# Source: PubChem (National Center for Advancing Translational Sciences (NCATS))
# Most compounds without a hit are left out; they make up all but 12% or so of the library.
# SARS PLP yeast: blocks SARS-CoV papain-like protease in a yeast assay; 330,000 tested, 0.19% active; Potency, µM (series often up to 32.9 µM), for the others: top-dose activity, positive = growth rescue, actives largely listed as activators; AID 485353; S. cerevisiae expressing SARS-CoV PLpro, growth rescue; calls by dose curve; note: 0% is about no effect; nearly all actives have a fitted effect of over 55% in size
# HCV inh: HCV inhibition | AID 651820 | 340,000 tested, 3.4% active | Potency, µM (doses to about 41.8 µM), without a hit: at the highest dose activity change, negative = inhibition, most hits filed as inhibitors | Huh7.5.1 HCVcc-Cre infection, luciferase reporter, 44 h; note: % is set by controls: 0 for no effect and ±100 for the full control effect
#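 Cells seeded at 1,000/well and cultured 4 h, then compounds added followed by HCVcc-Cre virus (~0.5 moi). After 44 h further culture, luciferase substrate was added, plates held 15 min at room temperature, and luminescence read for 15 sec.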
# AMA1 RON2 block: inhibitors of Plasmodium falciparum AMA1-RON2 interaction. AlphaScreen AMA1-biotinylated RON2 peptide binding. 360,000 tested, 0.2% active. Potency, µM (top dose mostly 58.2 µM), inactives show top-dose activity change, negative = inhibition, actives largely listed as inhibitors;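 note: 0% = vehicle wells and -100% = peptide control; nearly all actives have a fitted effect of over 45% in size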
#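 AMA1 (3D7) with his tag at 25 nM final met compounds first, then biotinylated RON2 peptide at 25 nM; detection used donor plus acceptor beads, 10 µg/mL apiece, read by AlphaScreen after 30 min at room temperature.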
# Pf growth 96h: P. falciparum growth inhibition at 96 hours; P. falciparum luciferase reporter growth, 96 h; 320,000 tested, 6.9% active; Potency, µM (top dose mostly 28.7 µM), inactives show at the top dose activity change, negative = inhibition, most hits filed as inhibitors; note: % is set by controls: 0 for no effect and ±100 for the full control effect
#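 Two parasite generations (96 h, 37 C, 5% CO2) of compound exposure in infected erythrocytes (0.05% parasitemia, 2% hematocrit). Luciferase-reporter P. falciparum; decreased luminescence indicates inhibited growth, aimed at apicoplast-acting delayed death.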
# NS1 function inh: inhibitors of influenza NS1 protein function. Potency, µM (titrated, usually from 46.1 µM), for the others: at the highest dose activity, positive = more growth. 270,000 tested, 0.4% active; calls by dose curve; note: actives are rising curves; nearly all actives have a fitted effect of over 50% in size
#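 Compounds were scored for reversing the slow growth caused by influenza A NS1 in S. cerevisiae, measured by optical density at 600 nm. Assay medium contained 2% galactose at pH 6.0; NS1-free yeast of the same strain were the positive control.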
# Pf growth 48h: inhibits P. falciparum growth in the first generation, 48 h | P. falciparum luciferase growth in erythrocytes, 48 h | Potency, µM (highest dose often 28.7 µM), without a hit: at the highest dose activity change, negative = inhibition, actives largely listed as inhibitors | 310,000 tested, 5.9% active; note: % is set by controls: 0 for no effect and ±100 for the full control effect
#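 In quantitative HTS format, infected erythrocytes bearing luciferase-reporter parasites were treated for a single generation at 37 C. Luminescence after adding detection reagent served as the growth measure.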
# An asterisk follows results filed as active; i = inactive; ? = inconclusive; . = no result shown; [ ] = another dose, or the depositor's remark. Unless noted, calls come from the whole dose curve; as a rule, active = well fitted curve in the direction sought with a large enough effect; inconclusive = small, poorly fitted or top-dose-only effect, or another doubt; inactive = no such curve, though single readings can be large; an effect the other way counts as inactive or inconclusive. Potency is the fitted concentration of half-maximal effect.
SMILES,SARS PLP yeast,HCV inh,AMA1 RON2 block,Pf growth 96h,NS1 function inh,Pf growth 48h
CCNc1ccc(Br)cc(C(=O)/C=C/c2ccccc2Cl)c1=O,.,13µM*,-18%,.,.,.
CCCN1CCc2c(sc(NC(=O)c3ccc(S(=O)(=O)N4CCN(C(=O)OCC)CC4)cc3)c2C(N)=O)C1,0%,?,-8%,?,22%,10µM*
CCOc1ccc(C/C(O)=C2\C(=O)CC(C)(C)CC2=NCC(=O)O)cc1OCC,-1%,16%,5%,30%,.,0%
Cc1cccc(C(=O)N2N=C(c3ccc(NS(C)(=O)=O)cc3)CC2c2cccs2)c1 (stereo unspecified),0%,?,-2%,?,17%,8.3µM*
O=C(c1ccc(S(=O)(=O)NCC2CCCO2)cc1)N1CCN(c2cccc(Cl)c2)CC1 (stereo unspecified),0%,11µM*,-1%,4%,.,-17%[5.75 µM]
Cn1ccc2c(/C=C/c3ccc(F)cc3)cc3c(c21)C1CCC3C1 (stereo unspecified),.,.,-21%,.,.,.
CC1(C)CC(N2CCCC2)=CC(=[N+]2CCCCC2)C1,1%,-26%,-3%,?,.,0.83µM*
CC(=O)NCc1cc(Cl)c2cccnc2c1O,-2%,.,.,-12%,.,?
Cn1c(=O)cc(Cl)[nH]c1=O,3%,6%,4%,-11%,.,-3%
Cc1nn(C)c(C)c1CN(C)C(=O)c1cnn2c1NC(c1ccccc1)CC2C(F)(F)F (stereo unspecified),-1%,-10%,-9%,i,-6%,.
Cc1cc2c(C)nc3ccccc3c2o1,4%,11µM*,2%,3%,7%,35%
Cc1nc2ccccn2c1/C(O)=C1\C(=O)C(=O)N(CCN2CCOCC2)C1c1cccnc1 (stereo unspecified),5%,1µM*,13%,42%,-3%,47%
COc1ccc(C(=O)Nc2cccc(/C=C/c3nc4ccccc4c(=O)[nH]3)c2)cc1,-3%,1.3µM*,-1%,72%,1%,38%
CSCC[C@@H](C(=O)NCCCCCCCCCCC(=O)N1CCN(C(=O)OC(C)(C)C)CC1)n1cc(CCO)nn1,-2%,?,14%,1.9µM*,.,5.2µM*
COCCNC(=O)CNC(=S)N(Cc1ccccc1)Cc1cccnc1,-13%,?,3%,12µM*,2%,7%
NNc1ccc(S(=O)(=O)N2CCCCC2)cn1,0%,?,73%,5%,7%,?
O=C(O)COc1ccccc1/C=N/NC(=O)CSc1nc2ccccc2n1Cc1ccc(Cl)cc1,2%,5%,6%,?,15%,15µM*
Oc1ccccc1CN(Cc1ccco1)CC(O)COCc1ccc(Cl)cc1 (stereo unspecified),-13%,?,-5%[11.6 µM],2.1µM*,-47%,2.9µM*
O=C(CSc1nc(=O)n2ccccc2n1)NCc1ccccc1,3%,5%,0%,5%,.,-10%
C=CCNc1nc(-c2cccc(OC)c2O)nc2ccccc12,5%,16µM*,-11%,?,-7%,?
CC(=O)NC1=NN(C(C)=O)C(C)(c2ccco2)S1 (stereo unspecified),-7%,17%,4%,-11%,-30%,?
COc1ccc(-n2c(O)c(/C=N/NS(=O)(=O)c3cc(C)ccc3C)c3ccccc3c2=O)cc1OC,-5%,-19%,-1%,0%,28%,?
COc1ccc(CCNC(=O)c2cc3c(=O)n4ccccc4nc3n(CC3CCCO3)c2=N)cc1 (stereo unspecified),.,?,-2%,.,.,.
O=c1c(C(c2ccc(O)cc2)c2c(O)nc3n(c2=O)CCCS3)c(O)nc2n1CCCS2,-17%,22%,-3%,?,-3%,2.9µM*
